# Assay outcomes from PubChem.
# MsrA act: activates bovine MsrA enzyme; purified bovine MsrA, absorbance read-out; activation, % at 10.6 µM; 360,000 compounds, 0.3% hits; in the data active = activation above about 7.5%;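 also: 0% = vehicle and 100% = reference activator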
# MOR-DOR inv ag: inverse agonists of human mu-delta opioid receptor heterodimerization | P35372+P41143 | cell-based MOR-DOR heterodimer luminescence, inverse agonism | inhibition, % at 9.3 µM | 340,000 compounds, 0.21% hits; in the data active = inhibition above about 22%, passing the limit was not always enough;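 also: 0% = cells with DMSO and 100% = wells without cells with DMSO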
# Target sequence (P35372 whole entry, looked up): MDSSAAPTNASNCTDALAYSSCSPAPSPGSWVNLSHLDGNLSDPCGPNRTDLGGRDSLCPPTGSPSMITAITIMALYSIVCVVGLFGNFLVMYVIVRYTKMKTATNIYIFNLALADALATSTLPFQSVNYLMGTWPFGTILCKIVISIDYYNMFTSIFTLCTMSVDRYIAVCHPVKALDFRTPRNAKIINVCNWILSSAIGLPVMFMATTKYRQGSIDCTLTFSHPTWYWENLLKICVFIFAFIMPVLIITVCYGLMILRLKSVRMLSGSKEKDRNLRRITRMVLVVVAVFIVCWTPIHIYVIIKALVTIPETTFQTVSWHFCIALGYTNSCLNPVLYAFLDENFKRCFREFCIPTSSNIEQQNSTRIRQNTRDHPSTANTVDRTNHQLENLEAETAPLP
# Target sequence (P41143 whole entry, looked up): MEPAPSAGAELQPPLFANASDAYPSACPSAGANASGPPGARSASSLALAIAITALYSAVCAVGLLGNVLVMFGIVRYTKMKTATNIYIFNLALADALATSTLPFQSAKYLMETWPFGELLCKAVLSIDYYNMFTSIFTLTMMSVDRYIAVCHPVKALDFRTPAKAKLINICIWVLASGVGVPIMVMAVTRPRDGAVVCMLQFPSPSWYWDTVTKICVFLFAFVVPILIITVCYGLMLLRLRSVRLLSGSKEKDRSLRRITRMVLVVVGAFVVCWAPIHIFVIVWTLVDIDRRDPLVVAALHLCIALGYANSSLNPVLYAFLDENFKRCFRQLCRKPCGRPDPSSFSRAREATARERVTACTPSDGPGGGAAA
# MsrA inh: bovine MsrA inhibition. purified bovine MsrA, absorbance read-out. inhibition, % at 15.5 µM. 360,000 compounds, 0.75% hits;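 also: 0% = vehicle wells with enzyme and 100% = reference inhibitor wells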
# HTR5A ag: activates human HTR5A in OPRM1-OPRD1 agonist counter-screen; P47898; HTR5A agonist assay, luminescence, cell-based; activation, % at 9.3 µM; 340,000 compounds, 0.61% hits; AID 504692; in the data active = activation mostly above about 9.5%, no sharp cut-off; inactive = mostly below about 7.6%;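 also: 0% = cells with vehicle only and 100% = reference agonist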
# OPRM1-OPRD1 ag: OPRM1-OPRD1 heterodimerization agonism; 340,000 compounds, 0.3% hits; activation, % at 9.3 µM; AID 504326; cells, luminescence; in the data active = activation above about 18%;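 also: 0% = vehicle-treated cells and 100% = reference agonist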
# HTR5A inv ag: counter-screen for OPRM1-OPRD1 inverse agonists: human HTR5A inverse agonism. inhibition, % at 9.3 µM. HTR5A cell line, luminescence. P47898. 340,000 compounds, 0.083% hits; in the data active = inhibition mostly above about 23%, no sharp cut-off; inactive = mostly below about 18%;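 also: 0% = cells with DMSO and 100% = no-cell wells with DMSO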
# MsrA inh confirm: confirmation of bovine MsrA inhibitors | shares compounds with MsrA inh | purified bovine MsrA, absorbance read-out | inhibition, % at 15.5 µM | 2,300 compounds, 41% hits;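 also: coupled to thioredoxin reductase with NADPH and selenocystamine and DMSO as substrate; 0% = vehicle only and 100% = full effect of reference inhibitor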
# An asterisk follows results filed as active; . = no result shown. Compounds with a hit are over-represented: about 1.9% of the library has one in this group of screens. Rule as the data show it, unless noted: active = inhibition above about 4.5%; inactive = the rest.
SMILES,MsrA act,MOR-DOR inv ag,MsrA inh,HTR5A ag,OPRM1-OPRD1 ag,HTR5A inv ag,MsrA inh confirm
CCSc1nnc(NC(=O)c2cccc3ccccc23)s1,0,-29,1,6,6,-16,.
O=C(NCc1ccccc1)c1ccc(Oc2ccc(C(=O)NCc3ccccc3)cc2)cc1,-1,-1,0,4,0,-11,.
Nc1nonc1-c1nc2ccccc2n1CC(=O)Nc1ccccc1,-3,.,0,.,.,.,.
Cc1cc(C)n(-c2ccc(C(=O)NC(C)C)cc2)n1,-2,14,.,3,-3,2,.
CCc1cc2c(nc1CC)CCCN2S(=O)(=O)c1ccc(F)cc1,.,.,0,.,.,.,.
COCCN1Cc2cc(C(=O)OC)c3c(c2C1=O)c1cc(OC)ccc1n3S(=O)(=O)c1ccc(F)cc1,.,.,0,.,.,.,.
Nc1[nH]c(C(=O)c2ccccc2)c(-c2ccc3ccccc3c2)c1C(=O)NC1CC1,.,.,0,.,.,.,.
Cc1ccc2[nH]c(C(=O)N/N=C/c3ccccc3C(=O)O)c(-c3ccccc3)c2c1,-2,-6,4,7,1,-23,.
N#Cc1c(NCCCO)nc(-c2ccco2)c2c1CCCC2,-15,8,9.5*,4,-2,-9,7.6*
Cc1nc(N2CCOCC2)sc1C=O,-7,5,6.6*,-1,-1,-22,4
O=C(c1cnc2sccn2c1=O)N(Cc1ccccc1)c1ccccn1,-4,0,5.0*,2,0,-6,3
Cc1ccc2nc(-c3ccc(Cl)cc3)c(Cc3ccsc3)n2c1,.,.,1,.,.,.,.
C[C@@H]1ON(C)[C@H]2C[C@H]3c4[nH]c5c(-c6ccc(Cl)cc6)cccc5c4CCN3C(=O)[C@@H]12,.,.,0,.,.,.,.
NC(=O)c1ccsc1NC(=O)c1coc2ccccc2c1=O,-11,-31,4.7*,0,4,1,1
CCCCNc1ccc2c(c1)OC[C@H](C)NS2(=O)=O,.,.,0,.,.,.,.
COc1ccc(C2CC(=O)C(c3ccc(C(F)(F)F)cc3)=CN2Cc2ccccc2)cc1 (stereo not given),.,.,2,.,.,.,.
Cc1nn(-c2ccc(F)cc2)c(N)c1C1(O)C(=O)Nc2ccccc21 (stereo not given),-4,9,0,1,-2,7,.
Cc1ccsc1/C=N/Nc1nc(=O)[nH]nc1C,-5,1,5.3*,1,0,-2,4
NC(=S)N/N=C/c1ccc(-c2ccccc2)o1,-5,13,6.7*,-1,-3,17,4
COc1ccc(Nc2nc(C)c(C(C)=O)s2)cc1,-5,.,5.4*,.,.,.,3
CC(C)(C)c1cc[n+](-c2[nH]c(=O)sc2/C=N/N=C(\[O-])c2cccnc2)cc1,-3,11,5.4*,4,-2,20,5.9*
O=C1CN(C(=O)COC(=O)c2cccs2)c2ccccc2N1,1,1,0,4,0,-10,.
C=CCC1S/C(=N/N=C/c2cccs2)NC1=O (stereo not given),-4,-2,6.7*,2,0,-5,5.7*
CCN(CC)c1ccc(C=Nc2ccccc2C)c(O)c1,-4,-2,6.5*,4,0,3,3
CCc1cc(-c2[nH]ncc2-c2ccc(OC)cc2)c(O)cc1O,-1,-16,7.1*,0,3,-1,3
SMILES,MsrA act,MOR-DOR inv ag,MsrA inh,HTR5A ag,OPRM1-OPRD1 ag,HTR5A inv ag,MsrA inh confirm
Cc1[nH]c2ccccc2c1/C=N\NC(=O)c1ccco1,-10,-5,6.6*,-4,2,-10,5.3*
Cc1nc(C)c(C(=O)N/N=C/c2cn(C)c3ccccc23)s1,-2,-16,5.1*,2,3,2,3
C[C@@H]1CN([C@@H](C)CO)C(=O)c2cc(Br)cnc2O[C@@H]1CN(C)Cc1ccccn1,.,.,0,.,.,.,.
O=C(NCc1ccccn1)c1ccc(Cn2c(=S)[nH]c3ccc(Br)cc3c2=O)cc1,-4,2,-1,4,0,-10,.
Oc1ccc(CNc2ccccc2)c2cccnc12,-2,-9,.,3,2,-16,.
O=C1NC(N2CCOCC2)=N/C1=C/c1ccc2c(c1)OCO2,-4,-2,4.9*,1,0,23,3
COc1cccc(C2=CC(c3cccc(OC)c3OC)n3nnnc3N2)c1 (stereo not given),-8,-20,14*,-2,3,-16,9.3*
